Where “and” joins values, the source holds several entries; their conditions need not be identical. Identical values can stand only once. The panel holds about 83,000 compounds, 20% with a hit somewhere; the sample as a whole holds those more often.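 The endpoint reported here, percent growth, reads 100 for growth as untreated, 0 for no net growth and -100 for all cells dead.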 Values without a mark were called inactive. Calls of active or inactive are those of the source.
Test system: MDA-MB-468 breast
Assay: NCI-60 one-dose screen, 48 h (100 = growth as untreated, 0 = no growth, -100 = all killed)
Conditions: 10 µM unless noted
Method: Growth inhibition of the MDA-MB-468 human Breast tumor cell line is measured as a screen for anti-cancer activity. Cells are grown in 96 well plates and exposed to the test compound for 48 hours. Compounds are tested at a single concentration, which is 10^-5 M for most compounds. The reported endpoint is percent growth (GI% or GIPRCNT), where numbers from 0 - 100% represent growth inhibition, and numbers from -100% - 0 represent cell death. For example, a value of 40 represents 60% growth inhibition. A value of 0 means no net growth occurred over the course of the experiment. A value of -40 indicates 40% of cells at the beginning of the experiment died by the end of the experiment. A value of -100 means all cells are dead at the end of the experiment.
NCI-60 Human Tumor Cell Lines Screen was performed using the standard one-dose NCI protocol, which is described in more detail at https://dtp.cancer.gov/discovery_development/nci-60/default.htm.
Compounds with GIPRCNT values below 10 were considered active. Activity score was based on GIPRCNT using the following formula: […]
Score is 0 for GIPRCNT values of 100 or above, 50 for GIPRCNT values of 0, and 100 for GIPRCNT values of -100.

SMILES | growth
CC(=O)c1ccc2c(N)c(C(=O)Nc3ccc(C(F)(F)F)cc3)sc2n1 | 10.6%
COc1cccc(C(N)=Nc2ccc(OCCCCCCCCn3cncn3)cc2)c1 | 24.8%
Cn1cc(-c2cc(N)n3nc(-c4c[nH]c5ccccc45)cc3n2)c2ccccc21 | -79.8% (active)
O=C(c1ccc(O)cc1)C1[C@H](c2ccc(Cl)cc2)[C@@H](c2ccccc2)NC12C(=O)Nc1ccc(Br)cc12 (stereo not given in full) | -61.1% (active)
O=C(c1ccc(O)cc1)C1[C@H](c2ccccc2Br)[C@@H](c2ccccc2)NC12C(=O)Nc1ccccc12 (stereo not given in full) | -36.1% (active)
c1ccc(CSc2nnc(-c3ccc4nc(-c5ccccc5)[nH]c4c3)o2)cc1 | 2.91% (active)
CC(C)CN1C(=O)/C(=C\C(=O)c2cc3ccccc3oc2=O)c2ccccc21 | 32.6%
Cc1ccc(Cl)cc1NC(=O)Nc1nc2ccc([N+](=O)[O-])cc2s1 | -39.3% (active)
Nc1nn2c(-c3cc4cc(Br)ccc4oc3=O)ccnc2c1N=Nc1ccc(Br)cc1 | 39%
CC1CCc2c(sc3nc(SCC(=O)c4cccc([N+](=O)[O-])c4)n(-c4ccccc4)c(=O)c23)C1 (stereo not given) | 83%
O=C(N/N=C/c1ccsc1)c1[nH]c2ccc(Br)cc2c1-c1ccccc1 | -25.6% (active)
CN1CCN(CCS(=O)(=O)Nc2cc(-c3ccc4ncnc(Nc5ccc(F)c(Cl)c5)c4c3)cnc2Cl)CC1 | -75.1% (active)
Cc1ccc(C2CC(c3ccc(NC(=O)Nc4ccccc4)cc3)=NN2c2ccc(S(C)(=O)=O)cc2)cc1 (stereo not given) | -1.05% (active)
CCOC(=O)c1ccc(NC(=S)NC(=O)c2ccc(NC(=O)C(C)C)cc2OC)cc1 | 3.97% (active)
OC1CCC(Cn2c(C(F)(F)F)cc3c(Cl)ncnc32)CC1 (stereo not given) | 9.1% (active)
CCOc1ccccc1[C@H]1C(C(=O)c2ccc(Cl)cc2)C2(N[C@@H]1c1ccccc1)C(=O)Nc1ccc(Br)cc12 (stereo not given in full) | -21.5% (active)
CN(C)c1nc(NCCNS(=O)(=O)c2ccc(C(=O)/C=C/c3ccc(F)cc3)cc2)nc(N2CCOCC2)n1 | -36.6% (active)
CCCCCCCOc1ccc(S(=O)(=O)Nc2ccc(C)c(F)c2C(=O)O)cc1 | 72.8%
NC1(c2ccc(-c3ccc4ncnc(NCc5ccccc5)c4c3)cn2)COC1 | 102% and 103%
Cc1ccc(C(=O)Nc2cc(-n3ccnc3C)cc(C(F)(F)F)c2)cc1C#Cc1cnc2cccnn12 | -20.6% (active)

SMILES | growth
COc1cccc(/C=C/c2nc3ccccc3c(=O)n2CC(=O)Nc2ccccc2)c1 | 83.4%
C#CCCCNCCNc1ccnc2cc(Cl)ccc12 | 50.4%
COc1cc2cc(C(=O)N3C[C@@H](CCl)c4c3cc(OC(=O)N(CCC(=O)N3CCN(C)CC3)C3CCCCC3)c3ccccc43)[nH]c2c(OC)c1OC | -91.8% (active)
N#CC1=C(c2cccs2)Nc2c(c(-c3ccccc3)nn2-c2ccccc2)C12C(=O)Nc1ccc(Br)cc12 (stereo not given) | -31.9% (active)
c1n[nH]cc1-c1nc2ccc3cn[nH]c3c2c2c1CCCC2 | 78.5%
Fc1cccc(CNc2nc(SCCN3CCOCC3)nc3c2cnn3CC(Cl)c2ccc(Br)cc2)c1 (stereo not given) | 3.38% (active)
COc1ccc(N=Nc2c(N)nn3c(N)c(C#N)c(-c4ccccc4)nc23)cc1 | 31.7%
CC1=C(C(=O)Nc2ccccc2)C(c2cccc(Cl)c2Cl)n2c(nc3ccccc32)N1 (stereo not given) | -32.2% (active)
COc1ccc(-c2nc3ccc(-c4nnc(SCc5ccccc5)o4)cc3[nH]2)cc1OC | 44.1%
O=C1CC(c2ccc(I)cc2)OC2C=Cc3ccccc3C12 (stereo not given) | 123%
O=C(/C=C1\C(=O)N(Cc2ccccc2)c2ccccc21)c1cc2ccccc2oc1=O | 29.6%
CCOc1ccccc1NC(=O)N/C(N)=N/c1nc2ccccc2s1 | -11.4% (active)
Clc1ccc2c(NCCNC34CC5CC(CC(C5)C3)C4)ccnc2c1 | -92.3% (active)
COc1ccc(NC(=O)Nc2nc3ccc([N+](=O)[O-])cc3s2)cc1 | -7.85% (active)
CCOC(=O)/C(F)=C/C1CC1C(c1ccccc1)c1ccccc1 (stereo not given) | 36.2%
COc1ccc2[nH]c(O)c(N=NC(=O)c3ccc4nc(-c5ccc(Cl)cc5)[nH]c4c3)c2c1 | -48.3% (active)
CC1=C(C)C(=O)C(NCCN2CCOCC2)=C(Br)C1=O | -96.2% (active)
COc1ccc(N=Nc2c(N)nn3c(N)c(C#N)c(-c4ccc(C)cc4)nc23)cc1 | 32.4%
O=C(CSc1nnc(-c2ccc(-c3nc4ccc(Cl)cc4[nH]3)cc2)o1)Nc1ccccc1 | 90.9%
N#C/C(=C1/C(=O)Nc2ccccc21)c1nnc(NC(=O)c2ccc(-n3c(=O)[nH]c4ccccc4c3=O)cc2)s1 | 12.9%

From PubChem BioAssay (NCI)
